In the library only some 21% were active in any assay of this set; here they are far more common.
Shiga toxin inh = blocks Shiga toxin action in Vero cells | Vero cells, Shiga toxin protein synthesis inhibition reporter | inhibition, % at 38.7 µM | 290,000 tested, 9.2% active | AID 2315; in the data active means inhibition mostly above about 28%, no sharp cut-off; inactive means mostly below about 43%
Pf growth 96h = P. falciparum growth inhibition at 96 hours. P. falciparum luciferase reporter growth, 96 h. 320,000 tested, 6.9% active. Potency, µM (top dose mostly 28.7 µM), actives largely listed as inhibitors
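Infected RBCs, 2% Hct / 0.05% parasitemia final; luciferase-reporter P. falciparum; cpd 96 h, 37 C, 5% CO2; luciferase detection reagent; luminescence.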
CHX counter = counter-screen for Shiga toxin inhibitors: cycloheximide protein synthesis inhibition; cell reporter, cycloheximide protein synthesis inhibition counterscreen; AID 2314; 300,000 tested, 12% active; max response, %; in the data active means max response mostly above about 13%, no sharp cut-off; inactive means mostly below about 14%; further: read at 38.3 µM for the half of the compounds with a filed dose
Pf growth 48h = P. falciparum growth inhibition at 48 hours (one generation); 310,000 tested, 5.9% active; Potency, µM (top dose mostly 28.7 µM), actives largely listed as inhibitors; P. falciparum luciferase growth in erythrocytes, 48 h; AID 504832
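Erythrocytes infected with P. falciparum carrying an integrated firefly luciferase reporter (2% hematocrit, 0.1% parasitemia final) were exposed to compounds in RPMI 1640 with 0.5% Albumax at 37 C, 5% CO2. Growth inhibition was scored as reduced luminescence.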
Large screens that a line does not name were inactive. Unless noted, the call rests on the fitted dose curve; in most records, active means well fitted inhibition curve with a large enough effect; inconclusive means small, poorly fitted or top-dose-only effect, or another doubt; inactive means no such curve, though single readings can be large or run the other way.

COc1ccccc1Nc1nc(NCC2CCCO2)c2ccccc2n1 (stereo not drawn)	Pf growth 96h 1.04µM, Pf growth 48h inconclusive
CSc1ccccc1NC(=O)c1cccnc1	CHX counter 15
O=C(COc1cccc2cccnc12)Nc1nccs1	Shiga toxin inh 53, CHX counter 33
CCOc1ccc(S(=O)(=O)N2CCCC(C(=O)Nc3cc(C)cc(C)c3)C2)cc1 (stereo not drawn)	Pf growth 48h inconclusive
CC1CCCN(C(=O)CN2CCN(C(=O)c3ccco3)CC2)C1 (stereo not drawn)	none
COc1cccc(NC(=S)/C(=C(\[O-])c2ccc(C)c([N+](=O)[O-])c2)[n+]2ccccc2)c1	Shiga toxin inh 51, CHX counter 39 (no result: Pf growth 96h)
CC(C)=CCC/C(C)=C/CC(C)(C)CNCCN1CCNCC1	Pf growth 96h 4.7µM, Pf growth 48h 4.7µM
COc1ccc(Nc2ncnc3sc(C)cc23)c(OC)c1	Shiga toxin inh 48, Pf growth 96h inconclusive, CHX counter 23
COC(=O)N1[C@H](C)C=C[C@]1(Cc1ccccc1)C(=O)O	none
COc1ccc(Cn2c(CCC(=O)Nc3ccc(CC#N)cc3)nc3cccnc32)cc1	Pf growth 96h 3.7µM, Pf growth 48h inconclusive
CC(=O)c1ccc(N2CCN(C(=O)Nc3ccc(F)cc3F)CC2)cc1	Pf growth 96h inconclusive, Pf growth 48h inconclusive
CCN(CC)S(=O)(=O)c1ccc(OC)c(NC(=O)Cn2cnc3c2c(=O)n(C)c(=O)n3C)c1	none
Cc1cccc(Cl)c1NC(=O)N1CCN(c2ccnc3cc(Cl)ccc23)CC1	Pf growth 96h inconclusive, Pf growth 48h inconclusive
COc1cc(C)ccc1OCc1cc(C(=O)N(Cc2nccn2C)C(C)C)no1	Shiga toxin inh 87, Pf growth 96h inconclusive, CHX counter 73
Cc1ccsc1C(=O)Nc1ccc(OCc2ccccc2)cc1	Shiga toxin inh 68, CHX counter 18
COc1ccccc1-c1ccc(SCC(=O)N2CCOCC2)nn1	Pf growth 48h inconclusive
CCOC(=O)C1(Cc2ccc(OC)cc2)CCN(C(=O)c2cccc3nccnc23)CC1	none
C/C=C(\C)C(=O)Nc1cccc(C2=NOC3(C2)C[C@@H](C(N)=O)N(C(=O)c2cc([N+](=O)[O-])cc([N+](=O)[O-])c2C)C3)c1 (stereo partly drawn)	Pf growth 96h inconclusive, Pf growth 48h inconclusive
COc1ccc(C)cc1NC(=O)C(=O)NNC(=O)c1ccco1	Pf growth 96h 1.9µM
CCn1c(COc2ccc3c(c2)CCCC3)nnc1SCC(=O)Nc1ccc(C(=O)OC)cc1	Pf growth 96h 9.3µM
N#C/C(=C(/O)c1ccc(-c2cccc([N+](=O)[O-])c2)o1)c1nc2ccccc2s1	Shiga toxin inh 53, Pf growth 96h inconclusive
Cc1nc2nc(SCc3ccc([N+](=O)[O-])cc3)[nH]c2cc1Br	none
N/C(=N\OC(=O)c1cccc(Cl)c1)c1cccnc1	Shiga toxin inh 99, CHX counter 47
CN1CCN(c2ccc(CNS(=O)(=O)c3ccc(Cl)cc3)cc2)CC1	none
O=C(C1CCOCC1)N1CCCC(N2CCN(c3ccc(F)cc3)CC2)C1 (stereo not drawn)	none
COC(=O)C1=C(C)N=C2SC(C#N)=C(N)N2C1c1ccc(OCc2ccccc2)cc1 (stereo not drawn)	Pf growth 96h 12µM (no result: Pf growth 48h)
O=C1/C(=C\c2ccc(O)cc2)SC(=S)N1/N=C/c1ccc(O)cc1	CHX counter 12
CCOC(=O)C1(Cc2cccc(OC)c2)CCN(Cc2cccc(OC)c2O)CC1	Pf growth 96h 13µM, Pf growth 48h inconclusive
Cc1ccc(SCC(=O)N2CCN(c3ccccn3)CC2)cc1	Shiga toxin inh 52, CHX counter 18
CCOc1ccc(/C=N/n2c(-c3ccccc3)n[nH]c2=S)cc1	none
CC/C(=N\NC(=O)Nc1ccccc1)c1ccccc1	Pf growth 96h inconclusive, CHX counter 19.4
COc1cc(CNCc2cc(OC)ccc2OC)cc(OC)c1	Pf growth 96h inconclusive, Pf growth 48h inconclusive (no result: Shiga toxin inh)
NC(=O)c1ccsc1NC(=O)COC(=O)c1ccccc1F	Pf growth 48h inconclusive (no result: Shiga toxin inh, CHX counter)
Cc1cc(C)c(NC(=O)CNC(=O)Cc2sc(C)nc2-c2ccc(F)cc2)c(C)c1	Pf growth 96h inconclusive, Pf growth 48h 13.1µM (no result: Shiga toxin inh, CHX counter)
COc1ccccc1C(=O)O/N=C(/C)c1ccc(N2C(=O)C3CCCCC3C2=O)cc1 (stereo not drawn)	none
N#Cc1ccc(C23CC4(C2)[C@H](CN(Cc2ccc(C(F)(F)F)cc2)[C@@H]4c2ccccc2)C3c2ccccc2)cc1 (stereo partly drawn)	Pf growth 96h inconclusive, Pf growth 48h inconclusive
CN1CCN(c2nc(-c3ccc(Br)cc3)nnc2-c2ccccc2)CC1	CHX counter 21.8, Pf growth 48h inconclusive
CCCCCCC(C)OC(=O)c1ccccc1C(=O)O (stereo not drawn)	Pf growth 48h inconclusive
CCCCCCCCSc1nnc(-c2ccc(OC)cc2)o1	none (no result: Pf growth 48h)
O=C(NC1CCCC1)c1ccc2c(c1)N(Cc1ccccc1)CCS2	Pf growth 96h 10µM, Pf growth 48h inconclusive
Cc1ccc(-c2csc(N3CCN(CCCn4c(C(F)(F)F)nc5ccccc54)CC3)n2)cc1	Pf growth 96h inconclusive, Pf growth 48h inconclusive
O=[N+]([O-])c1ccccc1N/N=C/c1ccccc1	Shiga toxin inh 62, Pf growth 96h inconclusive, CHX counter 35
O=C(CN1CCOCC1)Nc1cccc(C(=O)Nc2cccc(C(F)(F)F)c2)c1	Pf growth 48h inconclusive
CC(=O)Nc1ccc(NC(=O)CC(NC(=O)c2ccccc2)c2ccccc2)cc1 (stereo not drawn)	none
CCN(CC(=O)Nc1ccccc1C(F)(F)F)C(=O)Cc1sc(C)nc1-c1ccc(F)cc1	Pf growth 96h inconclusive, Pf growth 48h 14.7µM (no result: Shiga toxin inh, CHX counter)
O=C(CCc1nnc(C2(c3ccc(Cl)cc3)CCC2)o1)N1CCCC(O)C1 (stereo not drawn)	Pf growth 96h inconclusive
C=CCn1c(C)cc(C(=O)CSc2ccc(NC(C)=O)cc2)c1C	Shiga toxin inh 114, CHX counter 43
C=CCN1c2ccccc2[C@]23C[C@@H](C(=O)OC)N(C(=O)NCCC)C2=NC(C(=O)OC)=C(C(=O)OC)[C@H]13	Pf growth 96h 4.15µM, Pf growth 48h 3.29µM
COc1ccc(-c2oc3ncnc(NCCN4CCOCC4)c3c2-c2ccc(OC)cc2)cc1	Pf growth 96h inconclusive (no result: Pf growth 48h)
CC1(C)Cc2[nH]c3ccccc3c2C(C)(C)N1	none
COc1ccc2c(c1)CC/C(=C/c1ccncc1)C2=O	CHX counter 32
O=C(CC(Nc1ccc(Cl)cc1)C(=O)O)c1ccccc1 (stereo not drawn)	Shiga toxin inh 42, CHX counter 54
O=C(NCC1CCCN1S(=O)(=O)c1ccccc1)C(=O)NC1CC1 (stereo not drawn)	none (no result: Shiga toxin inh, CHX counter)
CCCNCC1C(Oc2ccc(Cl)cc2)C(=O)N1c1ccccc1C (stereo not drawn)	Pf growth 48h 10µM
CC1CCN(CC(=O)N2c3ccccc3CCc3ccccc32)CC1	Pf growth 48h 14.7µM
Fc1ccccc1NC(=S)Nn1cnnc1	none
Cc1ccc(C(=O)N/C(=C\c2ccc(-c3ccc(Cl)cc3)o2)C(=O)NCCCN(C)C)cc1	Pf growth 96h 9.28µM, Pf growth 48h 10.4µM
CCc1ccc(C2c3[nH]c4ccccc4c3CCN2C(=O)CNC(N)=O)cc1 (stereo not drawn)	Pf growth 48h inconclusive
CC(C)(C)NS(=O)(=O)c1ccc(CCC(=O)N2CCCC2)cc1	Pf growth 48h inconclusive
O=C(C1=C[C@H](C2CC2)C[C@H](OCCCCO)O1)N1CCOCC1	none
CCOc1ccc(CCNC(=O)COC(=O)c2nccnc2N)cc1OCC	none (no result: Shiga toxin inh, CHX counter)
Cc1cccn2c(CNCCc3ccco3)c(C(=O)N3CCOCC3)nc12	Pf growth 48h inconclusive

High-throughput results deposited in PubChem BioAssay by National Center for Advancing Translational Sciences (NCATS).
